Rows were chosen to be rich in hits. Some 0.81% of all compounds tested hit in one or more screens of this group.
NCOA1 inh: SRC1 coactivator transcriptional activity inhibitors, primary screen, cell-based, luminescence | Nuclear receptor coactivator 1 (Homo sapiens), Q15788 | HEK293 GAL4-SRC1 luciferase reporter | inhibition, % at 3.6 µM | actives 0.12% (n = 360,000) | AID 588354, 2011;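 active means inhibition above the campaign mean plus 3 SD, with each screening campaign given its own cutoff, cut at about 60% in these data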
NCOA3 inh: SRC3 coactivator transcriptional activity inhibitors, primary screen, cell-based, luminescence. HEK293 GAL4-SRC3 luciferase reporter. inhibition, % at 3.6 µM. actives 0.17% (n = 360,000). AID 588352, 2011;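 active means inhibition above a per-campaign cutoff, the mean of all compounds plus 3 SD, cut at about 60% in these data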;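 further: higher means less SRC3-driven luciferase light from the GAL4 reporter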
LRH-1 inv ag: LRH-1 (NR5A2) inverse agonists, primary screen, cell-based, luminescence, HEK293T, StAR-luciferase reporter | Nuclear receptor subfamily 5 group A member 2 (Homo sapiens), O00482 | LRH-1 transfected, 24 h | inhibition, % at 3.6 µM | actives 0.13% (n = 360,000);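 active means inhibition above the mean inhibition of all tested compounds plus 3 SD, cut at about 73% in these data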
NR2F2 inh: NR2F2 transcriptional activity inhibitors, primary screen, cell-based, luciferase reporter, HEK293T, luminescence | inhibition, % at 8.6 µM | COUP transcription factor 2 (Homo sapiens), P24468 | HEK293T NGFI-A luciferase reporter | actives 0.7% (n = 370,000) | AID 686940, 2013;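 active means inhibition above a per-plate cutoff, mean inhibition of test wells between control levels plus 3 SD, cut at about 38% in these data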;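 further: cells cotransfected with COUP-TFII expression vector driving the NGFI-A reporter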
NCOA2 inhibitor: inhibition of GAL4-SRC2 driven luciferase reporter, primary screen, SRC2 inhibitor project, cell-based, luminescence; Nuclear receptor coactivator 2 (Homo sapiens), Q15596; inhibition, % at 9 µM; HEK293 GAL4-SRC2 luciferase reporter; actives 0.17% (n = 370,000);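 active means inhibition above the mean inhibition of all tested compounds plus 3 SD, set per campaign, cut at about 52% in these data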
Target sequence (Q15596 whole entry, looked up, the tested form may be a part): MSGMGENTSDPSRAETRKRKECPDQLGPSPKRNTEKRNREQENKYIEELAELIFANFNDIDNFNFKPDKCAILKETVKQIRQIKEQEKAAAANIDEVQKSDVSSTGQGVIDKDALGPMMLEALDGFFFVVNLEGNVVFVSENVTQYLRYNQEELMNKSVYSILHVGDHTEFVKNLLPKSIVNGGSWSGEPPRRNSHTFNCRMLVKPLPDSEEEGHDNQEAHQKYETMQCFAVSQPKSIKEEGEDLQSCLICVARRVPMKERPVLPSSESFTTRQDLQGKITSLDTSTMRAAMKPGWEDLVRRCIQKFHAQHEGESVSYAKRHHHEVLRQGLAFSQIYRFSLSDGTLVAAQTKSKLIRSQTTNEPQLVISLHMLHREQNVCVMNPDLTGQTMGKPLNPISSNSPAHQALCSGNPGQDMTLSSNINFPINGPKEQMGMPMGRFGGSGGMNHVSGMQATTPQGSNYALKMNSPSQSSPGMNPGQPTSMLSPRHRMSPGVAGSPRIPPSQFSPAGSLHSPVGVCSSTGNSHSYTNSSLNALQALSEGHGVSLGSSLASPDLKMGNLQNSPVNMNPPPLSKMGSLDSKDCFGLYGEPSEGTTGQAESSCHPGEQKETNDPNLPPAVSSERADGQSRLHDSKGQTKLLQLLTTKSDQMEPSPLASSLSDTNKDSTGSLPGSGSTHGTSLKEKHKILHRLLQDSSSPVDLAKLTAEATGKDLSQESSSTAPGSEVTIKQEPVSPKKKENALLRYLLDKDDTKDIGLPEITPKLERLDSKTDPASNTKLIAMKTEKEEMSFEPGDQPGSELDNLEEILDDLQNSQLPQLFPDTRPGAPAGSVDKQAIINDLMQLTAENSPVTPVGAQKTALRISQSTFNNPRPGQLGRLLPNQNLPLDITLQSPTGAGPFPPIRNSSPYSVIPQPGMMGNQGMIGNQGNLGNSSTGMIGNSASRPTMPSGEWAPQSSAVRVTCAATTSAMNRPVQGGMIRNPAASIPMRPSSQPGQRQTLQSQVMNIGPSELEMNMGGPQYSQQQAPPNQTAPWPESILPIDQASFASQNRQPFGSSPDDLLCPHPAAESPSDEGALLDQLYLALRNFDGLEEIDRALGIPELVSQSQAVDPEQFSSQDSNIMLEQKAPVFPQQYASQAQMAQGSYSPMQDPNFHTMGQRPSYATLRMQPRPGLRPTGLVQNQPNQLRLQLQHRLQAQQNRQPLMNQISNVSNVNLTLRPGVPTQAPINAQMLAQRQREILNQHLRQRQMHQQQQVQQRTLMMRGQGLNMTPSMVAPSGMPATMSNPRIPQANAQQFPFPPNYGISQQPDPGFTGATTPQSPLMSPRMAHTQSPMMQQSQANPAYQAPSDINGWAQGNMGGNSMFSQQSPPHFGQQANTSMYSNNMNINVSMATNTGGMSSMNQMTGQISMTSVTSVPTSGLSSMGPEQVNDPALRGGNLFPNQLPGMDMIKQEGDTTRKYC
VP16 Luc counter: Gal4-VP16 luciferase reporter inhibitors, counter-screen for COUP-TFII antagonist project, cell-based, luminescence, HEK293. inhibition, % at 8.5 µM. shares compounds with NR2F2 inh. actives 25% (n = 2,500); in the data active means inhibition above about 13%
COUP-TFII conf: NR2F2 transcriptional activity inhibitors, confirmation, cell-based, luciferase reporter, HEK293, triplicate; shares compounds with NR2F2 inh; HEK293 NGFI-A luciferase reporter, luminescence; inhibition, % at 8.5 µM; actives 45% (n = 2,500);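 active means mean inhibition over three repeats above a set limit taken from the earlier primary screen, cut at about 38% in these data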
Of the large screens only hits and unclear results are named; the others gave an inactive call (follow-up assays come after a bar, where shown); ! = not confirmed by another sample.

COc1ccc(-c2csc(NC(=O)c3ccccc3F)n2)cc1	none
CC(C)(C)c1ccc(OCCC(=O)OCC(=O)NC2CCS(=O)(=O)C2)cc1 (centres undefined)	none
Cc1nn(-c2nc3ccccc3[nH]2)c(=O)c2ccccc12	NCOA1 inh 74.3, NCOA3 inh 79.8, LRH-1 inv ag 72.8, NR2F2 inh 96.6, NCOA2 inhibitor 85.4 | VP16 Luc counter 68.0 | COUP-TFII conf 89.9
COc1ccc(C)cc1NS(=O)(=O)c1ccc(NC(=O)CN(c2cc([N+](=O)[O-])ccc2C)S(C)(=O)=O)cc1	none
C=C1C(=O)O[C@H]2C[C@H]1[C@@H](OC(C)=O)C/C(C)=C/CC/C(C)=C\CC[C@]2(C)O	NCOA3 inh 71.8, NR2F2 inh 40.3 | VP16 Luc counter 32.0 | COUP-TFII conf 38.3
CCn1c(Cc2ccc(OC)cc2)nnc1SCC(=O)NC1CCCCC1	none
O=S(Cc1ccc(Br)cc1)Cc1nnc(SCc2c(F)cccc2Cl)n1-c1ccccc1 (centres undefined)	none
COc1cccc(C2CC(=O)Nc3cc(OC)c(OC)c(OC)c32)c1OC (centres undefined)	none
C=CCn1c(NCc2ccc(OC)cc2)nc2ccccc21	none
CCCn1nnnc1NCc1cccc(OC)c1OC	none
O=C(Nc1ccc(OCc2ccccc2)cc1)c1cccnc1	none
CCOC(=O)/C=C1\CN(Cc2cc(OC)c(OC)c(OC)c2)S(=O)(=O)c2ccc(C(F)(F)F)cc21	NR2F2 inh 47.7 | VP16 Luc counter inactive | COUP-TFII conf inactive
Cn1nnnc1NCc1cccc(Cl)c1	none
O=c1c2ccccc2nc(N/N=C/c2ccc(O)cc2)n1O	none
CN(CCOc1ccc(Cl)cc1)C(=O)c1cccc(S(=O)(=O)N2CCN(Cc3ccccc3)CC2)c1	NR2F2 inh 67 | VP16 Luc counter 15 | COUP-TFII conf 58
Cc1nccc(-c2ccc(-n3cnc4ccccc43)cc2)n1	none
Cc1ccc(S(=O)(=O)Nc2ccccc2C(=O)Nc2nc(-c3ccc(F)cc3)cs2)cc1	NR2F2 inh 66.4 | VP16 Luc counter inactive | COUP-TFII conf inactive
c1ccc(CN2CCN(c3ncnc4sccc34)CC2)cc1	NR2F2 inh 71.2 (no result: NCOA1 inh, NCOA3 inh, LRH-1 inv ag, NCOA2 inhibitor) | VP16 Luc counter inactive | COUP-TFII conf 50.1
O=C1NC(Cc2ccc(O)cc2)c2nc3ccc(Cl)cc3c(=O)n2-c2cc3ccccc3cc21 (centres undefined)	NR2F2 inh 40.6 | VP16 Luc counter inactive | COUP-TFII conf inactive
Cc1ccc(-c2csc(NC(=O)C3CCN(S(=O)(=O)c4cccs4)CC3)n2)cc1	NR2F2 inh 69.3 | VP16 Luc counter inactive | COUP-TFII conf 49.6
CSc1ccc(CN(C)C(=O)c2cccc(S(=O)(=O)N3CCN(Cc4ccccc4)CC3)c2)cc1	NR2F2 inh 41 | VP16 Luc counter inactive | COUP-TFII conf inactive
COc1cccc(C(=O)Nc2nc(-c3ccc(S(=O)(=O)N4CCOCC4)cc3)cs2)c1	none
Cn1nnc2cc(C(=O)NCc3ccc4c(c3)OCO4)ccc21	none
O=C(CN1C(=O)c2ccccc2S1(=O)=O)c1ccccc1Cl	NR2F2 inh 63.1, NCOA2 inhibitor 56.6 | VP16 Luc counter inactive | COUP-TFII conf inactive
O=C(Nc1ccc(Cl)cn1)C1CCN(S(=O)(=O)c2cccs2)CC1	NR2F2 inh 52.9 | VP16 Luc counter inactive | COUP-TFII conf inactive
